# From PubChem BioAssay
# The source made the active and inactive calls. Unless noted, the rule behind the calls is not given here.
# Key:
# [1] = resazurin metabolic signal in HepG2 cells – cell-based, resazurin fluorescence, 24 h, PK04 Diversity Set, profiling panel (AID 1172); conditions: HepG2 viability, higher = more signal
# [2] = budding yeast growth changes without added modifier – OD600, strain BY4716, 24 h, basal condition, primary screen (AID 1173); conditions: S. cerevisiae BY4716 growth, OD600, 24 h; higher = more signal, called active from +8 up or from −8 down
# [3] = viability profiling in MM1S myeloma cells – cell-based, resazurin fluorescence, basal, 24 h, PK04 Diversity Set, profiling panel (AID 1174); conditions: higher = more signal, called active from +8 up or from −8 down;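 note: MM1S multiple myeloma cell line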
# [4] = target: Dihydroorotate dehydrogenase (quinone), mitochondrial (Plasmodium falciparum (isolate 3D7)) (UniProt Q08210); assay: inhibition of P. falciparum DHODH – biochemical, C-terminal His tag, absorbance 600 nm, primary screen (AID 1175); conditions: PfDHODH enzyme, DCIP absorbance 600 nm; higher = more signal, called active from +8 up or from −8 down;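 note: recombinant parasite enzyme with a five histidine tag at its C terminus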
# Dihydroorotate dehydrogenase (quinone), mitochondrial (Plasmodium falciparum (isolate 3D7)), sequence (Q08210 whole entry, looked up): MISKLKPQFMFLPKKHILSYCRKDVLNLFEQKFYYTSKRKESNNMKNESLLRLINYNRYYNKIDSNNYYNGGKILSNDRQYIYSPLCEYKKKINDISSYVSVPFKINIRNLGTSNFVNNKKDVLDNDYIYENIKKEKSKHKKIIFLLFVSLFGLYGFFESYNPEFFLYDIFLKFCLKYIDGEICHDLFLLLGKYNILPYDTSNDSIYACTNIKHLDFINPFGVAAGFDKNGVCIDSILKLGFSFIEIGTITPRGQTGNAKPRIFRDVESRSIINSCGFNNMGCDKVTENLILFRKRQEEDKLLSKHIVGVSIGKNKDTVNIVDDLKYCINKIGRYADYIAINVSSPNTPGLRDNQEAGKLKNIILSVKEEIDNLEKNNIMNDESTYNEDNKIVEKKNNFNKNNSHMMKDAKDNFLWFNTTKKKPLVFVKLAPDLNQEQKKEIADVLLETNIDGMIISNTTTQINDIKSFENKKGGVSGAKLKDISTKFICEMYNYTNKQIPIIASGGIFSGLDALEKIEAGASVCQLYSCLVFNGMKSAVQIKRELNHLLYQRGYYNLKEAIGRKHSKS
# [5] = inhibition of PAO1 biofilm formation – strain PAO1, LB-PBS medium, absorbance 600 nm, primary screen (AID 1176); conditions: P. aeruginosa PAO1 growth/biofilm, A600, 12 h; higher = more signal
# [6] = growth modulation of vineyard yeast isolate – strain RM11-1a, OD600, basal, 24 h, primary screen (AID 1177);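 note: cultures grown under basal conditions with no added stressor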; conditions: S. cerevisiae RM11-1a growth, OD600, 24 h; higher = more signal, called active from +8 up or from −8 down
# [7] = growth of efflux-deficient E. coli DRC39 – strain DRC39, OD650, 24 h, E. coli filamentation inducers, primary screen (AID 1178);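 note: growth measured as culture turbidity by optical density at 650 nm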; conditions: E. coli DRC39 acrAB, higher = more signal, called active from +8 up or from −8 down
# [8] = growth of efflux-deficient E. coli DRC39 – strain DRC39, OD650, 48 h, E. coli filamentation inducers, primary screen (AID 1179);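 note: screen aims at cell division blockers that make cells filament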; conditions: E. coli DRC39 delta-acrAB growth, higher = more signal, called active from +8 up or from −8 down
# [9] = viability profiling in RPMI8226 myeloma cells – cell-based, resazurin fluorescence, basal, 24 h, PK04 Diversity Set, profiling panel (AID 1180); conditions: higher = more signal;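 note: RPMI8826 multiple myeloma cell line at 5000 cells per well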
# [10] = target: E3 ubiquitin-protein ligase XIAP (Homo sapiens) (UniProt P98170); assay: small molecules binding XIAP protein – biophysical, small-molecule microarray, fluorescence 635 nm, primary screen (AID 1181); conditions: higher = more signal;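 note: score merges 667 nm emission and signal to noise over triplicate slides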
# E3 ubiquitin-protein ligase XIAP (Homo sapiens), sequence (P98170 whole entry, looked up, the tested form may be a part): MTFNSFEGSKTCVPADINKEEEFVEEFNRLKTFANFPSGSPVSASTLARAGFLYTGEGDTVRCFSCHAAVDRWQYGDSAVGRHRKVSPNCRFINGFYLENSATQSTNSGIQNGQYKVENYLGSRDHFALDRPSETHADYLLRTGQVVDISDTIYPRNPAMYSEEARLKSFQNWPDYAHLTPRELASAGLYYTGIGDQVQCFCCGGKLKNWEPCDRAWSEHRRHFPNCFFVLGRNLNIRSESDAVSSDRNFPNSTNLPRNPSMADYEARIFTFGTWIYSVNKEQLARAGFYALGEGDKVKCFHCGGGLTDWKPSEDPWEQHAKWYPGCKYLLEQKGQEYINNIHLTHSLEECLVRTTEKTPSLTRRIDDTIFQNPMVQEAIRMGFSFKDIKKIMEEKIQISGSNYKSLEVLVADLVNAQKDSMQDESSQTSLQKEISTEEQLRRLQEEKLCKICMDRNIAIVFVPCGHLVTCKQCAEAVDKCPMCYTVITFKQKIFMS
# [11] = system: XIP peptide (Xip251-270) binding; assay: XIP fragment 251-270 binding compounds – biochemical, small-molecule microarray, fluorescence 635/667 nm, 0.1 µg/mL protein, primary screen (AID 1182); conditions: fluorescent protein binding, 635 nm, higher = more signal, called active from +8 up or from −8 down
# XIP peptide (Xip251-270) = assay: compounds binding XIP fragment 251-270 – biochemical, small-molecule microarray, fluorescence 635/667 nm, 0.5 µg/mL protein, primary screen (AID 1183); conditions: fluorescence 635 nm, higher = more signal
# [12] = blood-stage malaria parasite viability loss – strain 3D7, DAPI fluorescence, 100 nL, primary screen (AID 1184);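 note: parasites grown inside human red blood cells in medium with human serum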; conditions: P. falciparum 3D7 growth, 3 d, higher = more signal
# [13] = target: Homeobox protein Hox-A13 (Mus musculus) (UniProt Q62424); assay: disruptors of Hoxa13 oligonucleotide interaction – biochemical, fluorescence polarization, labeled oligonucleotide, primary screen (AID 1185); conditions: Hoxa13:DNA binding, 15 min, higher = more signal, called active from +8 up or from −8 down
# Homeobox protein Hox-A13 (Mus musculus), sequence (Q62424 whole entry, looked up): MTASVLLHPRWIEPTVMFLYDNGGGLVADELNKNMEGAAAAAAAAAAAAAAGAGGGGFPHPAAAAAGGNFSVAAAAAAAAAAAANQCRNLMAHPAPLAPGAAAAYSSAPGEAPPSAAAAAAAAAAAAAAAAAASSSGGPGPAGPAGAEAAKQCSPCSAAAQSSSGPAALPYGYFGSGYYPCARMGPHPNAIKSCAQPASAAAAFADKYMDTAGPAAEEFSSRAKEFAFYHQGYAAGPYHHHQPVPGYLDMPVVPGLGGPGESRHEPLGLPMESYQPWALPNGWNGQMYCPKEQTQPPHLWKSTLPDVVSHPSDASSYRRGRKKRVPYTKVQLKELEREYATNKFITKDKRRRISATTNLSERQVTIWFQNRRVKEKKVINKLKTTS
Structure (SMILES),z-score [1],z-score [2],z-score [3],composite z-score [4],z-score [5],z-score [6],z-score [7],z-score [8],z-score [9],composite z-score [10],composite z-score [11],composite z-score (XIP peptide (Xip251-270)),z-score [12],z-score [13]
C=C(C)C(=O)OCC1CN2[C@@H](CC[C@@H](C)[C@@H]2c2ccc(Br)cc2)C(=O)O1 (stereo partly specified),0.679,-0.638 (inactive),0.653 (inactive),-0.134 (inactive),-0.564 (inactive),-0.18 (inactive),0.0293 (inactive),-1.59 (inactive),0.759,-0.0899,-0.0135 (inactive),0.446,-0.19,-1.71 (inactive)
CC(C)=CCCC(C)=CCON=C1C[C@@H](O)[C@@H](O)[C@@H]2[C@@H]3C(=O)N(c4ccc(F)cc4F)C(=O)[C@@H]3CC[C@@H]12,0.387,-1.38 (inactive),0.77 (inactive),0.263 (inactive),0.519 (inactive),0.225 (inactive),0.781 (inactive),0.345 (inactive),0.75,-0.336,-0.0619 (inactive),0.542,-1.59,-4.62 (inactive)
CCC1=NOC(CCC2CC(OC(=O)NCc3cccc4c3OCO4)CC3(CCCC(COC(=O)NCCc4ccccc4OC)O3)O2)C1 (stereo unspecified),-0.211,-0.101 (inactive),0.0125 (inactive),-0.104 (inactive),1.43 (inactive),-0.509 (inactive),1.13 (inactive),0.918 (inactive),0.718,-0.294,1.87 (inactive),0.357,-0.95,-6.1 (inactive)
CC[C@@H](c1ccccc1)n1c(=O)n2n(c1=O)[C@H]1[C@H](O)[C@@H]3O[C@@H]3C(=NOC[C@@H](O)COCc3ccco3)[C@H]1CC2,-0.466,0.626 (inactive),-0.617 (inactive),-0.337 (inactive),-0.613 (inactive),-1.11 (inactive),0.243 (inactive),0.047 (inactive),-0.257,-0.117,-0.0593 (inactive),-0.268,-0.949,-3.57 (inactive)
COC(=O)CC=C[C@@H](C)[C@@H](C=NO[C@@H](C)c1cn([C@H](CO)Cc2ccccc2)nn1)OC,-0.849,-0.966 (inactive),0.104 (inactive),-0.842 (inactive),-0.418 (inactive),-2.71 (inactive),0.24 (inactive),-0.913 (inactive),-0.514,-0.139,-0.179 (inactive),0.0522,0.141,-0.41 (inactive)
CCOC(=O)[C@H](Cc1ccccc1)NC(=O)CCC1CC(OC(=O)NCCc2ccc(F)cc2)CC2(CCCC(COC(=O)NCc3ccccc3)O2)O1 (stereo partly specified),0.567,-0.298 (inactive),0.159 (inactive),-0.447 (inactive),0.013 (inactive),0.694 (inactive),0.321 (inactive),-0.158 (inactive),-0.0066,-0.0525,0.501 (inactive),0.283,-1.64,-2.25 (inactive)
CCOC(=O)[C@H](Cc1ccccc1)NC(=O)CCC1CC(OC(=O)NCc2cccc3ccccc23)CC2(CCCC(COC(=O)NCc3cccc(C(F)(F)F)c3)O2)O1 (stereo partly specified),-0.256,-0.168 (inactive),0.415 (inactive),-0.873 (inactive),0.675 (inactive),0.473 (inactive),0.213 (inactive),-0.215 (inactive),-0.573,0.158,0.418 (inactive),0.335,-1.39,-4.31 (inactive)
CCN1C(=O)[C@H]2[C@H]3[C@H](O)[C@H](O)CC(=O)[C@@H]3CC[C@H]2C1=O,-0.309,-0.553 (inactive),-0.399 (inactive),-0.308 (inactive),-0.72 (inactive),-0.162 (inactive),-0.307 (inactive),-0.164 (inactive),-0.752,0.112,0.221 (inactive),0.488,1.51,0.202 (inactive)
COc1cccc([C@H]2Oc3ccc(OC)cc3C(=NOC[C@@H](O)COCc3ccco3)[C@@H]2O)c1,-0.949,-1.38 (inactive),-1.19 (inactive),-1.58 (inactive),-0.254 (inactive),-2.29 (inactive),0.0207 (inactive),-0.947 (inactive),-0.825,0.0785,0.252 (inactive),-1.5,0.563,-5.25 (inactive)
